# Over roughly 2,900 compounds, “NF-kB SEAP reporter activity, fold change vs agonist alone” has its median near 0.99; the highest 2% begin near 2.6. Shown is part of a subset that was picked to be rich in the highest values.
# How the values were obtained:
# RAW-Dual [1] = test: NF-kB SEAP reporter activity, fold change vs agonist alone; cytotoxicity flag (confluency mask): not cytotoxic; higher = enhanced NF-kB activity
# Procedure, shortened: (§1)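 Library stock was pin-tooled at 50 nL into 384-well plates of RAW-Dual macrophages (50,000 cells/well, DMEM), followed 1 h later by a PRR agonist, and the cells were kept at 37 °C, 5% CO2. Supernatant collected after 20 hours was read for IRF by QuantiLuc luminescence and for NF-κB by QuantiBlue absorbance at 620 nm. Reporter activity is fold change over agonist-alone wells, and a well counted as cytotoxic when its IncuCyte confluency was below 70% of agonist controls in both mask sets.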
# RAW-Dual [2] = test: NF-kB SEAP reporter activity, fold change vs agonist alone; higher = enhanced NF-kB activity
# Procedure, shortened: as §1
# RAW-Dual [3] = test: NF-kB SEAP reporter activity, fold change vs agonist alone; cytotoxicity flag (confluency mask): cytotoxic (confluency <70% of control); higher = enhanced NF-kB activity
# Procedure, shortened: as §1
# [4] = agonist: ODN 1826 (TLR9) 0.5 ug/mL
# [5] = agonist: Pam2CSK4 (TLR2/6) 0.1 ug/mL
# [6] = agonist: Pam3CSK4 (TLR2/1) 0.1 ug/mL
# [7] = library stock concentration (final ~1000-fold dilution): 10 mM, cytotoxicity flag (confluency mask): not cytotoxic, agonist: Imiquimod (TLR7) […]
# [8] = library stock concentration (final ~1000-fold dilution): 10 mM, cytotoxicity flag (confluency mask): not cytotoxic, agonist: MPLA (TLR4) […]
compound,measurement,setting,value
N#Cc1ccc(COCC2OC(n3c(NCc4ccc(Cl)c(Cl)c4)nc4c(N)ncnc43)C(O)C2O)cc1 (configuration not stated) (library stock concentration (final ~1000-fold dilution): 10 mM),NF-kB SEAP reporter activity,RAW-Dual [1]; agonist: LPS (TLR4) 0.1 ug/mL,0.934
same,NF-kB SEAP reporter activity,RAW-Dual [1]; [4],1.01
same,NF-kB SEAP reporter activity,RAW-Dual [1]; [5],0.742
same,NF-kB SEAP reporter activity,RAW-Dual [1]; [6],0.944
N#Cc1ccc(COCC2OC(n3c(NCc4ccc(Cl)c(Cl)c4)nc4c(N)ncnc43)C(O)C2O)cc1 (configuration not stated),NF-kB SEAP reporter activity,RAW-Dual [2]; [7],0.762
same,NF-kB SEAP reporter activity,RAW-Dual [2]; [8],0.966
Cc1ccc(NC(=O)Nc2cc(-c3ccccc3-c3nnn[nH]3)ccc2N(CC(C)C)CC(C)C)cc1,NF-kB SEAP reporter activity,"RAW-Dual [2]; library stock concentration (final ~1000-fold dilution): 10 mM, cytotoxicity flag (confluency mask): cytotoxic (confluency <70% of control), agonist: Imiquimod (TLR7) […]",0.81
same,NF-kB SEAP reporter activity,"RAW-Dual [2]; library stock concentration (final ~1000-fold dilution): 10 mM, cytotoxicity flag (confluency mask): cytotoxic (confluency <70% of control), agonist: MPLA (TLR4) […]",1.25
Cc1ccc(NC(=O)Nc2cc(-c3ccccc3-c3nnn[nH]3)ccc2N(CC(C)C)CC(C)C)cc1 (library stock concentration (final ~1000-fold dilution): 10 mM),NF-kB SEAP reporter activity,RAW-Dual [3]; agonist: LPS (TLR4) 0.1 ug/mL,1.16
same,NF-kB SEAP reporter activity,RAW-Dual [3]; [4],0.54
same,NF-kB SEAP reporter activity,RAW-Dual [3]; [5],0.207
same,NF-kB SEAP reporter activity,RAW-Dual [3]; [6],0.333
COc1ccc(CC(N)C(=O)NC2C(CO)OC(n3cnc4c(N(C)C)ncnc43)C2O)cc1.Cl.Cl (configuration not stated) (library stock concentration (final ~1000-fold dilution): 10 mM),NF-kB SEAP reporter activity,RAW-Dual [1]; agonist: LPS (TLR4) 0.1 ug/mL,0.584
same,NF-kB SEAP reporter activity,RAW-Dual [1]; [4],0.469
same,NF-kB SEAP reporter activity,RAW-Dual [1]; [5],0.13
same,NF-kB SEAP reporter activity,RAW-Dual [1]; [6],0.256
COc1ccc(CC(N)C(=O)NC2C(CO)OC(n3cnc4c(N(C)C)ncnc43)C2O)cc1.Cl.Cl (configuration not stated),NF-kB SEAP reporter activity,RAW-Dual [2]; [7],0.438
same,NF-kB SEAP reporter activity,RAW-Dual [2]; [8],1.12
NC(=O)c1cnc2[nH]ccc2c1NC1C2CC3CC1CC(O)(C3)C2 (configuration not stated),NF-kB SEAP reporter activity,RAW-Dual [2]; [7],0.334
same,NF-kB SEAP reporter activity,RAW-Dual [2]; [8],0.347
NC(=O)c1cnc2[nH]ccc2c1NC1C2CC3CC1CC(O)(C3)C2 (configuration not stated) (library stock concentration (final ~1000-fold dilution): 10 mM),NF-kB SEAP reporter activity,RAW-Dual [1]; agonist: LPS (TLR4) 0.1 ug/mL,0.305
same,NF-kB SEAP reporter activity,RAW-Dual [1]; [4],0.398
same,NF-kB SEAP reporter activity,RAW-Dual [1]; [5],0.242
same,NF-kB SEAP reporter activity,RAW-Dual [1]; [6],0.31
CC(NC(=O)CCc1nc2ccccc2c(=O)[nH]1)c1ccccc1 (configuration not stated),NF-kB SEAP reporter activity,RAW-Dual [2]; [7],1.03
same,NF-kB SEAP reporter activity,RAW-Dual [2]; [8],1.03
CC(NC(=Nc1cccc2ncccc12)NC#N)c1ccccc1 (configuration not stated) (library stock concentration (final ~1000-fold dilution): 10 mM),NF-kB SEAP reporter activity,RAW-Dual [1]; agonist: LPS (TLR4) 0.1 ug/mL,1.34
same,NF-kB SEAP reporter activity,RAW-Dual [1]; [4],1.07
same,NF-kB SEAP reporter activity,RAW-Dual [1]; [5],1.13
same,NF-kB SEAP reporter activity,RAW-Dual [1]; [6],1.29
CC(C(=O)Nc1cccc(N=Cc2c(O)ccc3ccccc23)c1)c1ccccc1 (configuration not stated) (library stock concentration (final ~1000-fold dilution): 10 mM),NF-kB SEAP reporter activity,RAW-Dual [1]; agonist: LPS (TLR4) 0.1 ug/mL,6.64
same,NF-kB SEAP reporter activity,RAW-Dual [1]; [4],2.52
same,NF-kB SEAP reporter activity,RAW-Dual [1]; [5],1.5
same,NF-kB SEAP reporter activity,RAW-Dual [1]; [6],1.74
CC(NC(=O)c1ccccc1N=Cc1c(O)ccc2ccccc12)c1ccccc1 (configuration not stated),NF-kB SEAP reporter activity,RAW-Dual [2]; [7],1.56
same,NF-kB SEAP reporter activity,RAW-Dual [2]; [8],2.25
CC(NC(=O)c1ccccc1N=Cc1c(O)ccc2ccccc12)c1ccccc1 (configuration not stated) (library stock concentration (final ~1000-fold dilution): 10 mM),NF-kB SEAP reporter activity,RAW-Dual [1]; agonist: LPS (TLR4) 0.1 ug/mL,5.11
same,NF-kB SEAP reporter activity,RAW-Dual [1]; [4],1.72
same,NF-kB SEAP reporter activity,RAW-Dual [1]; [5],0.843
same,NF-kB SEAP reporter activity,RAW-Dual [1]; [6],1.53
CC(NC(=Nc1cccc2ncccc12)NC#N)c1ccccc1 (configuration not stated),NF-kB SEAP reporter activity,RAW-Dual [2]; [7],0.897
same,NF-kB SEAP reporter activity,RAW-Dual [2]; [8],1.12
CC(C(=O)Nc1cccc(N=Cc2c(O)ccc3ccccc23)c1)c1ccccc1 (configuration not stated),NF-kB SEAP reporter activity,RAW-Dual [2]; [7],1.67
same,NF-kB SEAP reporter activity,RAW-Dual [2]; [8],2.34
CC(NC(=O)CCc1nc2ccccc2c(=O)[nH]1)c1ccccc1 (configuration not stated) (library stock concentration (final ~1000-fold dilution): 10 mM),NF-kB SEAP reporter activity,RAW-Dual [1]; agonist: LPS (TLR4) 0.1 ug/mL,0.987
same,NF-kB SEAP reporter activity,RAW-Dual [1]; [4],1.32
same,NF-kB SEAP reporter activity,RAW-Dual [1]; [5],0.95
same,NF-kB SEAP reporter activity,RAW-Dual [1]; [6],1.25
CCN1CCN(Cc2ccc(-c3cc4c(NC(C)c5ccccc5)ncnc4[nH]3)cc2)CC1 (configuration not stated) (library stock concentration (final ~1000-fold dilution): 10 mM),NF-kB SEAP reporter activity,RAW-Dual [1]; agonist: LPS (TLR4) 0.1 ug/mL,0.832
same,NF-kB SEAP reporter activity,RAW-Dual [1]; [4],0.215
same,NF-kB SEAP reporter activity,RAW-Dual [1]; [5],1.02
same,NF-kB SEAP reporter activity,RAW-Dual [1]; [6],1.01
CCN1CCN(Cc2ccc(-c3cc4c(NC(C)c5ccccc5)ncnc4[nH]3)cc2)CC1 (configuration not stated),NF-kB SEAP reporter activity,RAW-Dual [2]; [7],1.59
same,NF-kB SEAP reporter activity,RAW-Dual [2]; [8],0.93
CN1CCC(c2c(O)cc(O)c3c(=O)cc(-c4ccccc4Cl)oc23)C(O)C1.Cl (configuration not stated) (library stock concentration (final ~1000-fold dilution): 10 mM),NF-kB SEAP reporter activity,RAW-Dual [1]; agonist: LPS (TLR4) 0.1 ug/mL,0.188
same,NF-kB SEAP reporter activity,RAW-Dual [1]; [4],0.968
same,NF-kB SEAP reporter activity,RAW-Dual [1]; [5],0.469
same,NF-kB SEAP reporter activity,RAW-Dual [1]; [6],1.44
CN1CCC(c2c(O)cc(O)c3c(=O)cc(-c4ccccc4Cl)oc23)C(O)C1.Cl (configuration not stated),NF-kB SEAP reporter activity,RAW-Dual [2]; [7],1.64
same,NF-kB SEAP reporter activity,RAW-Dual [2]; [8],1.49
CC1(N)CCN(c2cnc(-c3cccc(Cl)c3Cl)c(N)n2)CC1.Cl (library stock concentration (final ~1000-fold dilution): 10 mM),NF-kB SEAP reporter activity,RAW-Dual [1]; agonist: LPS (TLR4) 0.1 ug/mL,1.2
same,NF-kB SEAP reporter activity,RAW-Dual [1]; [4],0.647
same,NF-kB SEAP reporter activity,RAW-Dual [1]; [5],0.778
same,NF-kB SEAP reporter activity,RAW-Dual [1]; [6],0.701
CC1(N)CCN(c2cnc(-c3cccc(Cl)c3Cl)c(N)n2)CC1.Cl,NF-kB SEAP reporter activity,RAW-Dual [2]; [7],1.11
same,NF-kB SEAP reporter activity,RAW-Dual [2]; [8],1.18
Cl.NCCCCC(N)C(=O)O (configuration not stated),NF-kB SEAP reporter activity,"RAW-Dual [2]; library stock concentration (final ~1000-fold dilution): 10 mM water, cytotoxicity flag (confluency mask): not cytotoxic, agonist: Imiquimod (TLR7) […]",0.925
same,NF-kB SEAP reporter activity,"RAW-Dual [2]; library stock concentration (final ~1000-fold dilution): 10 mM water, cytotoxicity flag (confluency mask): not cytotoxic, agonist: MPLA (TLR4) […]",1.06
Cl.NCCCCC(N)C(=O)O (configuration not stated) (library stock concentration (final ~1000-fold dilution): 10 mM water),NF-kB SEAP reporter activity,RAW-Dual [1]; agonist: LPS (TLR4) 0.1 ug/mL,1.04
same,NF-kB SEAP reporter activity,RAW-Dual [1]; [4],1.11
same,NF-kB SEAP reporter activity,RAW-Dual [1]; [5],1.21
same,NF-kB SEAP reporter activity,RAW-Dual [1]; [6],1.17

# Source: the supplement of paper PMC10037445
